Data reported in PubChem BioAssay (EPA / NIEHS).
Results filed as inconclusive are left out. Active and inactive are the calls of the source. Rule for the calls: active = hit-call score of the fitted dose curve at least 0.9, where 1 is the maximum; inconclusive = response in the unintended direction; inactive = score below 0.9.

Assay: ATG_M_32_XSP2: Attagene TRANS-FACTORIAL Multi-Species (XSP2) HepG2 Assay for M19 Transcription Factor (Internal Marker) (AID 2283826)
Description: ATG_XSP2_multi-species_TRANS is a cell-based, multiplexed assay created by modifying the existing Attagene TRANS-FACTORIAL system to include a panel of nuclear receptors from some or all the following species: human (Homo sapiens), mouse (Mus musculus), frog (Xenopus laevis), zebrafish (Danio rerio), chicken (Gallus gallus), and turtle (Chrysemys picta). The ECOTOX-FACTORIAL format uses HepG2, a human liver cell line, with measurements taken at 24 hours after chemical dosing in a 24-well plate. Xsp2 included 3 nM 6-alpha-fluorotestosterone and 1.5 nM norgestrel to stimulate the androgen receptor.ATG_M_32_XSP2 is one of 29 assay components measured or calculated from the ATG_XSP2_multi-species_TRANS assay. It is designed to make measurements of mRNA induction, a form of inducible reporter, as detected with fluorescence intensity signals by Reverse transcription polymerase chain reaction (RT-PCR) and Capillary electrophoresis technology.This assay endpoint, ATG_M_32_XSP2, was analyzed in the positive analysis fitting direction relative to DMSO as the negative control and baseline of activity. Using a type of inducible reporter, measures of mRNA for gain-of-signal activity can be used to understand the background control at the transcription factor-level as they relate to the gene. Furthermore, this assay endpoint can be referred to as a secondary readout, because this assay has produced multiple assay endpoints where this one serves a background control function. To generalize the intended target to other relatable targets, this assay endpoint is annotated to the background measurement intended target family, where the subfamily is internal marker.
Human liver HepG2 cells are transiently transfected with multiple reporter transcription units (MRTUs) in 6-well plates using FuGene 6 reagent (Roche; 3 ml FuGene/1 mg DNA). The MRTU constructs are regulated by a cis-regulating element (promoter). […] A major difference between the CIS and TRANS system is that in CIS activities of endogenous TFs are measured, whereas the TRANS assay evaluates changes in activities of exogenous, chimeric NR-Gal4 proteins. […] At the end of 24 hour incubation, total RNA was isolated using TriZol reagent (Invitrogen). The isolated RNA is then reverse-transcribed using oligo(dT) primer and Mo-MLV reverse transcriptase (Invitrogen) with DNAse I (Ambion) treatment for 30 min. The one-tenth of the produced cDNA was amplified by PCR using Taq DNA polymerase (Invitrogen) and two reporter sequence-specific primers. The PCR products were fluorescently labeled by primer extension with 6-arboxyfluorescein (6-FAM) 5'-labeled reporter sequence-specific primer (2 min at 95 C, 20 s at 68 C and 10 min at 72 C) and these products were digested with 5U of HpaI (New England Biolabs) for 2h at 37 C. The fragments were purified using Qiaquick PCR columns (Qiagen), analyzed on an ABI 3130xL genetic analyzer (Applied Biosystems) with peak positions identified by using a set of X-rhodamine (ROX)-labeled MapMarker1000 molecular weight standards (BioVentures). The raw capillary electrophoresis data was processed using Attagraph software (Attagene).

Row | Compound | outcome
1 | C[C@]12CC[C@H](O)CC1=CC[C@@H]1[C@@H]2CC[C@]2(C)C(=O)CC[C@@H]12 | inactive
2 | CC(C)C1CCC(Cc2ccc(Cl)cc2)C1(O)Cn1cncn1 (configuration not stated) | inactive
3 | CC1(C)CCC(Cc2ccc(Cl)cc2)C1(O)Cn1cncn1 (configuration not stated) | inactive
4 | CC(C)(C)c1cc(O)ccc1O | inactive
5 | CC12CC1(C)C(=O)N(c1cc(Cl)cc(Cl)c1)C2=O (configuration not stated) | inactive
6 | C[C@]12CCC(=O)C[C@@H]1CC[C@@H]1[C@@H]2CC[C@]2(C)[C@@H](O)CC[C@@H]12 | inactive
7 | Oc1c(I)cc(I)cc1I | inactive
8 | CC(=O)C=C(C)C | inactive
9 | O=C1C2(Cl)C3(Cl)C4(Cl)C(Cl)(Cl)C5(Cl)C3(Cl)C1(Cl)C5(Cl)C24Cl (configuration not stated) | inactive
10 | COP(=O)(OC)O/C(=C\Cl)c1cc(Cl)c(Cl)cc1Cl | inactive
11 | Oc1ccc(-c2ccccc2)cc1 | inactive
12 | Clc1ccc(C2(Cn3cncn3)CC(Br)CO2)c(Cl)c1 (configuration not stated) | inactive
